Screening results as filed in PubChem.
Most compounds without a hit are left out; they make up all but 2.5% or so of the library.
Ecoli rRNA inh = selective bacterial rRNA inhibition in E. coli; E. coli WT GFP vs humanized-ribosome RFP mutants, fluorescence, 24 h; hits give low values; DMSO median 0, no signal -100; GFP signal change (wild-type ribosome), % (concentration not given with the values); actives 1.6% (n = 350,000); AID 720706;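 active = significant combined selectivity score with lowered wild-type GFP, culture density cut under 30%, mutant RFP and density less affected; inactive = any of these conditions unmet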
NSD2 HMT inh = inhibitors of human histone methyltransferase NSD2. inhibition, % at 12.5 µM. NSD2 peptide methylation, AlphaScreen, 120 min. actives 0.54% (n = 310,000). O96028; in the data active = inhibition above about 50%
Casp6 inh = blocks human caspase-6 cleavage activity; inhibition, % at 12.5 µM; P55212; AID 686996; purified caspase-6, Z-VEID-R110 cleavage fluorescence; actives 0.53% (n = 350,000);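 active = mean inhibition across replicates at least about 35%, with every replicate also reaching that limit, limit read from the data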
RAD52 inh = RAD52 (human) annealing inhibition. AID 651710. recombinant RAD52 DNA annealing, FRET fluorescence. actives 0.46% (n = 360,000). P43351. inhibition, % at 18.7 µM;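 active = every replicate showing at least 50% inhibition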
MLL AF4-AF9 inh = MLL-AF4/AF9 protein interaction inhibition; P42568; AlphaScreen, biotin-AF4 peptide binding to FLAG-AF9; inhibition, % at 10 µM; actives 0.47% (n = 350,000); AID 651704;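 active = every replicate reaching a set inhibition limit, whatever the replicate mean, cut at about 25% in these data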
Target sequence (P42568 whole entry, looked up): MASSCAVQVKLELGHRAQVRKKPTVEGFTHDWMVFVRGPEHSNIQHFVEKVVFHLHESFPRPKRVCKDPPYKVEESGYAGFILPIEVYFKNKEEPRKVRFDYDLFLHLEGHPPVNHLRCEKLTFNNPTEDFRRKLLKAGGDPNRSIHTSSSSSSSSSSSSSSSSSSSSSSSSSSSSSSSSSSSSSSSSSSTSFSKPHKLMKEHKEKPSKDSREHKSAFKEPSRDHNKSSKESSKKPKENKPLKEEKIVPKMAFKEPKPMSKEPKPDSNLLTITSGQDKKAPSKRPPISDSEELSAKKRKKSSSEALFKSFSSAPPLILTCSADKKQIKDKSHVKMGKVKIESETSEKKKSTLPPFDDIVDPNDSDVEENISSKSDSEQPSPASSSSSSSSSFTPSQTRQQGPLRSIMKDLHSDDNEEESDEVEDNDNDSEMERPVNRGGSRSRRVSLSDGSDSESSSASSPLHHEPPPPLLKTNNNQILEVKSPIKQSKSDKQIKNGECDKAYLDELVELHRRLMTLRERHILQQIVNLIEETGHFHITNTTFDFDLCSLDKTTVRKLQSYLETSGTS
Hits are given with their value; . = inactive; / = not tested or not shown.

SMILES | Ecoli rRNA inh | NSD2 HMT inh | Casp6 inh | RAD52 inh | MLL AF4-AF9 inh
O=C(C[n+]1cc(-c2ccc(Cl)cc2)n2c1CCC2)Nc1nc(-c2ccccc2)cs1 | -44.4 | . | . | . | .
CN(C)CC(=O)N1[C@@H]2c3cccc(=O)n3C[C@H]1[C@H](CO)[C@H]2C(=O)NCc1ccccc1 | . | / | . | . | .
C[C@H]1CC=CCCNC(=O)[C@H](C)N(C)C(=O)c2ccccc2O1 (mixture of isomers) | . | / | / | / | /
COc1ccc(CN(C)C[C@@H]2OCCCC[C@H](C)Oc3ccc(NC(=O)CCC(F)(F)F)cc3C(=O)N([C@@H](C)CO)C[C@H]2C)cc1 | . | / | . | . | .
Cc1ccccc1N1CC(C(=O)Nc2ccc(S(=O)(=O)N3CCCCC3)cc2)CC1=O (centres undefined) | . | . | . | . | .
NC(=S)N=Nc1c(O)[nH]c2ccc(F)cc12 | . | . | . | . | .
O=C(N/N=C\C=C\c1ccc([N+](=O)[O-])o1)c1cccs1 | . | . | 56.3 | . | .
CCN1CCN(C(=O)c2ccc(CS(=O)(=O)Cc3ccccc3C)o2)CC1 | . | . | . | . | .
C=C(C)C(=O)Nc1cccc(C2=NOC3(C2)C[C@@H](C(N)=O)N(C(=O)C(=C)C)C3)c1 (some centres undefined) | . | / | 38 | . | .
CCOc1cc(CNc2cccc3[nH]c(C)nc23)ccc1OC | . | . | . | . | 30.3
c1ccc(OCCn2c(-c3ccco3)nc3ccccc32)cc1 | -46 | / | . | . | .
COc1cc(SC)ccc1C(=O)Nc1cccc(S(=O)(=O)NC2=NCCCCC2)c1 | . | . | . | . | .
COc1cccc(CNC(=O)[C@@H]2[C@@H](CO)[C@@H]3Cn4c(cccc4=O)[C@H]2N3C(=O)C2CCC2)c1 | . | / | . | . | .
S=c1[nH]nc(-c2cc(-c3ccccc3)n[nH]2)n1/N=C/c1ccccc1 | -14.8 | . | . | . | .
COc1cccc(N2CCN(C(=O)c3ccc(CS(=O)Cc4ccccc4Cl)o3)CC2)c1 (centres undefined) | -31.4 | . | . | . | .
COc1cccc(CN(Cc2cccnc2)S(=O)(=O)c2ccc(-n3cnnn3)c(C)c2)c1 | -24.8 | . | . | . | .
CC(C)NC(=O)N(C)C[C@H]1Oc2cc(C#C[C@@H](C)O)ccc2S(=O)(=O)N([C@@H](C)CO)C[C@@H]1C | . | / | . | . | .
C[C@@H]1CN([C@H](C)CO)C(=O)c2cccc(NC(=O)c3nc4ccccc4s3)c2O[C@H]1CN(C)C(=O)NC1CCCCC1 | . | / | . | . | .
C[C@H]1CC=CC[C@H](c2cccc(Cl)c2)NC(=O)[C@H](C)N(C)C(=O)c2ccccc2O1 (mixture of isomers) | . | / | / | / | /
C#CCOCCOCCOCCNc1nc(N2CCN(C(=O)[C@H](CCCN=C(N)N)n3cc(C(N)[C@@H](C)CC)nn3)CC2)nc(N2CCN(C(=O)[C@H](CC(N)=O)n3cc([C@@H](N)CC(N)=O)nn3)CC2)n1 (some centres undefined) | . | / | . | . | 25.2
O=C(C[C@@H]1C=C[C@@H](NC(=O)CC2CC2)[C@@H](CO)O1)NCc1ccccc1 | . | / | . | . | .
Cc1noc(NS(=O)(=O)c2ccc(NC(=O)c3cc(S(=O)(=O)N(C)c4ccccc4)ccc3Cl)cc2)c1C | . | . | . | . | .
COc1cc(/C=C2\C(=N)N3N=C(S(C)(=O)=O)SC3=NC2=O)ccc1OCCOc1ccccc1C | . | . | 40 | . | .
O=C(O)C[C@H]1C=C[C@@H](NC(=O)CCN2CCCCC2)[C@H](CO)O1 | . | / | . | . | .
Cn1c(=O)c2c(nc(N/N=C/c3ccncc3)n2Cc2ccccc2)n(C)c1=O | -29 | . | . | . | .
SMILES | Ecoli rRNA inh | NSD2 HMT inh | Casp6 inh | RAD52 inh | MLL AF4-AF9 inh
Cc1ccc(C(=O)Nc2ccc(N3CCCC3)cc2)c(C)c1 | -36.3 | . | . | . | .
O=C(C=C=Nc1ccccc1)C(=O)N=C=Cc1ccccc1 | -31 | . | . | . | .
COc1ccc(/C=N/Nc2cc(N(C)C)nc(N(C)C)n2)cc1 | / | . | . | . | 28
C[C@H]1CCCCO[C@H](CN(C)Cc2ccc(C(F)(F)F)cc2)[C@@H](C)CN([C@@H](C)CO)C(=O)c2cc(N(C)C)ccc2O1 | . | / | . | . | 33
O=S(=O)(Nc1c(S(=O)(=O)c2ccccc2)c2nc3ccccc3nc2n1C1CCCCC1)c1ccccc1 | . | 141 | 41 | . | .
C=CCn1c(N)c(C(=O)OCC)sc1=S | / | . | / | / | /
CCCNC(=O)N1C[C@@H](O)COC[C@H]2O[C@@H](CC(=O)N[C@H]3CCN(Cc4ccccc4)C3)CC[C@@H]21 | . | / | / | / | /
O=c1[nH]c(CN2CCN(c3ccc(O)cc3)CC2)nc2scc(-c3ccc(Cl)cc3)c12 | -24 | . | . | . | .
C[C@H](CO)N1C[C@H](C)[C@@H](CN(C)CC2CCCCC2)Oc2ccc(NC(=O)Nc3ccc4c(c3)OCO4)cc2CC1=O | . | / | . | . | 26.0
O=C(NCC[C@@H]1CC[C@@H](NS(=O)(=O)c2ccc(Cl)cc2)[C@H](CO)O1)c1ccccc1F | . | / | . | . | .
